Laboratory results: PubChem BioAssay
Calls of active or inactive are those of the source.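 The calls were made as follows, unless noted: active = aptamer binding inhibition above 30%, about 3 SD of noise from non-fluorescent compounds; inactive = inhibition at or below 30%.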

How the values were obtained:
[1] = inhibitors of CD8+ T cell-vesicle binding, pilot screen, LFA-1/ICAM-1 modulator project, MLPCN validation set, flow cytometry (AID 2523;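 active = response below a set limit, under 55% cells CD8-positive and vesicle-bound, and CD8 cells' 90th-percentile brightness under 279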;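 as to vesicle binding response: mean PE anti-B7-1 fluorescence of CD8+ cells relative to row control; 100% = QL9-loaded vesicles with DMSO vehicle in the same plate row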); conditions: 2C mouse CD8+ T cells, at 7 µM, stronger effect = lower value; double positive events: measured here: CD8+/vesicle+ event percentage
[2] = target: Integrin beta-1 (Homo sapiens) + Integrin alpha-4 (Homo sapiens) (UniProt P13612+P05556); test: inhibition of HUTS-21 binding to VLA-4, pilot screen, VLA-4 allosteric modulator project, U937 cells, HUTS-21 mAb, flow cytometry, validation set (AID 2674;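 active = inhibition above 50%, about 3 SD of the validation set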;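 also: antibody binding induced by the VLA-4 ligand LDV present at three times its Kd; 0% = LDV ligand with antibody and no compound and 100% = antibody without LDV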); conditions: HUTS-21 LIBS mAb binding, at 6.7 µM, stronger effect = higher value, binding induced by LDV ligand
[3] = superoxide lowering in aged yeast cells, pilot screen, validation compound set (AID 2706;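 active = superoxide response below 65% of plate, a cut near 3 SD across the whole screen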;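 also: yeast exposed to compound for one week at 30 degrees C before staining; 100% = mean of all compound wells on the same plate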); conditions: S. cerevisiae aging, superoxide DHE fluorescence; at 10 µM, stronger effect = lower value
[4] = target: Beta-adrenergic receptor kinase 1 (Homo sapiens) (UniProt P25098); test: GRK2 binders displacing RNA aptamer, biochemical, validation, human GRK2, bead flow cytometry (AID 488806); conditions: bead-bound GRK2, FAM-aptamer displacement, at 10 µM, stronger effect = higher value
[5] = target: Beta-2 adrenergic receptor (Homo sapiens) (UniProt P07550); test: beta2AR agonists driving receptor internalization, pilot screen, cell-based, FAP fluorogen, flow cytometry, validation set (AID 504459;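 active = percent response above 42, roughly 3 SD of non-fluorescent test compounds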;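 also: agonist-driven loss of surface beta2AR via internalization measured by FAP dye flow cytometry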); conditions: Am2.2-beta2AR cells, FAP surface receptor flow cytometry; at 10 µM; stronger effect = higher value
[6] = target: AP-2 complex subunit beta (Homo sapiens) (UniProt P63010); test: inhibitors of arrestin peptide binding to AP2, pilot screen, biochemical, validation set, GST-AP2 beads, flow cytometry (AID 504541;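 active = inhibition above 54%, about 3 SD of non-fluorescent compounds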;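 also: AP2 carries R879A mutation and is captured from E. coli lysate; bead-bound FITC arrestin peptide fluorescence measuring arrestin peptide binding to AP2; 0% = DMSO wells and 100% = excess unlabeled arrestin peptide control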); conditions: FITC arrestin peptide, at 10 µM, stronger effect = higher value, AP2 beta2 appendage fragment, R879A mutant
[7] = yeast V-ATPase proton transport modulators, S. cerevisiae, pHLuorin, HTS validation (AID 504600; in the data active = response above about 15%;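 also: plate controls were DMSO for no effect and reference compound for full effect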); conditions: S. cerevisiae pHLuorin cytosolic pH, at 10 µM, stronger effect = higher value
[8] = system: anti-desmoglein-3 scFv antibody binding to human DSG3; test: inhibitors of anti-DSG3 scFv binding to DSG3, pilot screen, biochemical, validation compound set, bead-based, flow cytometry (AID 588368;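 active = binding below the plate cutoff, the plate median minus 3 SD, with a reading above zero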;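 also: signal is the median channel fluorescence of bead-bound GFP antibody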); conditions: Protein G beads, DSG3-Fc, scFv-GFP binding, at 10 µM, stronger effect = lower value
[9] = inhibitors of fungal efflux pumps CDR1, CDR2, MDR1, pilot screen, validation compound set, multiplex, phenotypic (AID 588506;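 active = efflux inhibition above 0.42, the validation set average plus 4 SD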;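 also: Nile Red retained in cells so higher fluorescence means more efflux inhibition; 0 = negative control wells and 1 = enniatin B 25 µM full block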); conditions: S. cerevisiae pump-expressing triplex, Nile Red efflux flow cytometry; at 10 µM; stronger effect = higher value; the pumps come from Candida albicans
[10] = promoters of myeloid differentiation in arrested cells, primary screen, cell-based, GFP/MAC1 double positive, flow cytometry, validation set (AID 588685;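 active = differentiation response of at least 50%, scaled between solvent and reference control, from cells with both markers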;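 also: compound exposure lasts four days before antibody staining and flow analysis; 0% = DMSO wells and 100% = 5 µM fulvestrant positive control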); conditions: ER-HoxA9 marrow cells, stronger effect = higher value, normalized: vehicle 0, fulvestrant 100
[11] = target: ATP-binding cassette sub-family B member 6 (Homo sapiens) (UniProt Q9NP58); test: ABCB6 transporter inhibitors, pilot screen, K562-ABCB6 cells, flow cytometry, validation set (AID 588550;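 active = inhibition above the screen-wide mean plus 3 SD, about 51%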;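 also: 0% = DMSO wells and 100% = benzethonium chloride 70 µM positive control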); conditions: K562-ABCB6 porphyrin accumulation, 1 h, at 10 µM, stronger effect = higher value
Chain of ATP-binding cassette sub-family B member 6 (Homo sapiens) (Q9NP58 whole entry, looked up): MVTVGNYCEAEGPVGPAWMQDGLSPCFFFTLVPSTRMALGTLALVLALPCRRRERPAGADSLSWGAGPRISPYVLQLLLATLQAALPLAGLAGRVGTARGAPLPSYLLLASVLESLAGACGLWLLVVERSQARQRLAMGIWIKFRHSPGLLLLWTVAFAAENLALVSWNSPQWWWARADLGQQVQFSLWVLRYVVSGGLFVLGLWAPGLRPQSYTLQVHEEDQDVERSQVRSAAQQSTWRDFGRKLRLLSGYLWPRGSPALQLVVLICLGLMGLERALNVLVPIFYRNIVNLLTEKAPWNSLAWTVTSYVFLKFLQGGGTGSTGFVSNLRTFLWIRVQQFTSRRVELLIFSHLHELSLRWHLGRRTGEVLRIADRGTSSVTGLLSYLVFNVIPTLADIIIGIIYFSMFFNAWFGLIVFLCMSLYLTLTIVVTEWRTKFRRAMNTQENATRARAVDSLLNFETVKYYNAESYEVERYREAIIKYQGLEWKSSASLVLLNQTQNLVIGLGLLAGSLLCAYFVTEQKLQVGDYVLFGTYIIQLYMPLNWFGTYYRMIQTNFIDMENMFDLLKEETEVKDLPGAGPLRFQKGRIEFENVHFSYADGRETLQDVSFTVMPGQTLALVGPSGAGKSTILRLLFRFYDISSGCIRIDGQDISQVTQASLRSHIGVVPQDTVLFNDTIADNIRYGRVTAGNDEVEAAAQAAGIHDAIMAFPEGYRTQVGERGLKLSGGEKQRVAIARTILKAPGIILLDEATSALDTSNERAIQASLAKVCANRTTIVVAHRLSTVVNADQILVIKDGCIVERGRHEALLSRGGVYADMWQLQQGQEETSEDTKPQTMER

Chain of Beta-2 adrenergic receptor (Homo sapiens) (P07550 whole entry, looked up): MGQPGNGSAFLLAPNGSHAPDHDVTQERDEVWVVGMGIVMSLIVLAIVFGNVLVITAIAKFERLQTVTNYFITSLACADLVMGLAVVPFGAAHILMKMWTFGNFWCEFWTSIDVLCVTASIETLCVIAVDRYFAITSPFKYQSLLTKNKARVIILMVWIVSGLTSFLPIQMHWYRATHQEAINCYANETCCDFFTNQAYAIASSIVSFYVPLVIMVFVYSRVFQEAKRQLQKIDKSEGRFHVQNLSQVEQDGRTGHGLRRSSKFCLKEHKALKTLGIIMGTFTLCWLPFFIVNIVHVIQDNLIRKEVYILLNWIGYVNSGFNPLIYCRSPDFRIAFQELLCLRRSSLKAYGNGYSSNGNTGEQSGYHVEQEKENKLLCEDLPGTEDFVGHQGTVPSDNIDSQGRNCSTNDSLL
Chain of Beta-adrenergic receptor kinase 1 (Homo sapiens) (P25098 whole entry, looked up): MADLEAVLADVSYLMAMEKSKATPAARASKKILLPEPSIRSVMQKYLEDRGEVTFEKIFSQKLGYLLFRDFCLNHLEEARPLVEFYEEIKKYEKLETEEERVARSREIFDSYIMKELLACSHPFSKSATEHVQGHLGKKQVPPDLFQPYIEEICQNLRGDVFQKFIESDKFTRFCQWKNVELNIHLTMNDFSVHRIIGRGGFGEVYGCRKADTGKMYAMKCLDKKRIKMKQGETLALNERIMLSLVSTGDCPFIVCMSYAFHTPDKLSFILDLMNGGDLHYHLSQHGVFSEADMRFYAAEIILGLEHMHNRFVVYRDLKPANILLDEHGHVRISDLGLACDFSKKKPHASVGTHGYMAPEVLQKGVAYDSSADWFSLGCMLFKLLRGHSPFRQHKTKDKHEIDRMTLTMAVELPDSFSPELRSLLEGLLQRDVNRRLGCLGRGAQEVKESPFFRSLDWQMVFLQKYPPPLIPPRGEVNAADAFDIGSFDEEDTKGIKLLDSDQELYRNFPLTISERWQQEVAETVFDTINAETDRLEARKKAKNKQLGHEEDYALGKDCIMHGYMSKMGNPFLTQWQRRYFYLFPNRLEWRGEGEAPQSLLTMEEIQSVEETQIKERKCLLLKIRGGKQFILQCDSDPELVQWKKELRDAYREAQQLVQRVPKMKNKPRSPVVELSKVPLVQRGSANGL
Chain of AP-2 complex subunit beta (Homo sapiens) (P63010 whole entry, looked up, the tested form may be a part, one chain of several): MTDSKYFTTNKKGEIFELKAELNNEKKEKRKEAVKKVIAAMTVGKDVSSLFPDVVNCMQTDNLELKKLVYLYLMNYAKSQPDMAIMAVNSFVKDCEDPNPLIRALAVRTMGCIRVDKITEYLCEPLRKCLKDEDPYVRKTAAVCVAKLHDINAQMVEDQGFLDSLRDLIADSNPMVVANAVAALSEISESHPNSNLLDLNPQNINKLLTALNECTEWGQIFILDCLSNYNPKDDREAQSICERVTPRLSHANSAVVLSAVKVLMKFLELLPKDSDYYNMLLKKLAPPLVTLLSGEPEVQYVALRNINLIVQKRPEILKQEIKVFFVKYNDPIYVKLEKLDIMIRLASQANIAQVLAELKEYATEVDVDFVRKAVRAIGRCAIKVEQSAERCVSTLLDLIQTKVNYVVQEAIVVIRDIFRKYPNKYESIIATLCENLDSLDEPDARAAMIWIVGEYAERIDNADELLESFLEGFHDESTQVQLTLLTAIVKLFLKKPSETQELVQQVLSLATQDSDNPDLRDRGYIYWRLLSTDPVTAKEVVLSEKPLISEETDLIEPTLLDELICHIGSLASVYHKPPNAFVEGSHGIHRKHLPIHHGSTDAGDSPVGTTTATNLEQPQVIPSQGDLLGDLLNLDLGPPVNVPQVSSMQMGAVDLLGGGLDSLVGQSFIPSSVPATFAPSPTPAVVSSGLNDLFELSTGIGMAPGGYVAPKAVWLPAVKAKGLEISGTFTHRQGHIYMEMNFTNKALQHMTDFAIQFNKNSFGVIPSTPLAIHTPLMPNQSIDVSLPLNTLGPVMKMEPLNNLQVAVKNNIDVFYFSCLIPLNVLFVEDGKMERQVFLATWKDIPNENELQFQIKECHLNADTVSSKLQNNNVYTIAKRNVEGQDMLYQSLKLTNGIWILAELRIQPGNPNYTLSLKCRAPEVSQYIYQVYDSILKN
Chain of Integrin beta-1 (Homo sapiens) + Integrin alpha-4 (Homo sapiens) (P05556 whole entry, looked up): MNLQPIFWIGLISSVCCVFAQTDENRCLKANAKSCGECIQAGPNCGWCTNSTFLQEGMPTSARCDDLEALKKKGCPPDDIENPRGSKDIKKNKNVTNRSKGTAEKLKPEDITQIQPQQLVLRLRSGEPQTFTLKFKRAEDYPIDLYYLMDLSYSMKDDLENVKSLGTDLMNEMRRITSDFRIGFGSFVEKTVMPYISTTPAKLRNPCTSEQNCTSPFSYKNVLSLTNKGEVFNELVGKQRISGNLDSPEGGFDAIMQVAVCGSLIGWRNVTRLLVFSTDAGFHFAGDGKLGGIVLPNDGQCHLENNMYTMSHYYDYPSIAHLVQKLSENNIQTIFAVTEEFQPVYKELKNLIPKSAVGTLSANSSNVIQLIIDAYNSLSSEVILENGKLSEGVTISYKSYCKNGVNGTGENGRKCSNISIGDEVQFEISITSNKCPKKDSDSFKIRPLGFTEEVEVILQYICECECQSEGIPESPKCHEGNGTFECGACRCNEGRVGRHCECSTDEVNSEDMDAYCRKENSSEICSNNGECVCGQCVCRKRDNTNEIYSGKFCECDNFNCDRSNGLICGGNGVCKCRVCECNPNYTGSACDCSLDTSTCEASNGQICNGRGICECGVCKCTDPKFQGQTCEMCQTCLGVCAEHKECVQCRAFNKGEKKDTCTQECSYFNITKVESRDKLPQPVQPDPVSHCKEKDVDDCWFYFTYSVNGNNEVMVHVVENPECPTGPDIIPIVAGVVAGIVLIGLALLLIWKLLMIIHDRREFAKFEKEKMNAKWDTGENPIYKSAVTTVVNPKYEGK
Chain of Integrin beta-1 (Homo sapiens) + Integrin alpha-4 (Homo sapiens) (P13612 whole entry, looked up): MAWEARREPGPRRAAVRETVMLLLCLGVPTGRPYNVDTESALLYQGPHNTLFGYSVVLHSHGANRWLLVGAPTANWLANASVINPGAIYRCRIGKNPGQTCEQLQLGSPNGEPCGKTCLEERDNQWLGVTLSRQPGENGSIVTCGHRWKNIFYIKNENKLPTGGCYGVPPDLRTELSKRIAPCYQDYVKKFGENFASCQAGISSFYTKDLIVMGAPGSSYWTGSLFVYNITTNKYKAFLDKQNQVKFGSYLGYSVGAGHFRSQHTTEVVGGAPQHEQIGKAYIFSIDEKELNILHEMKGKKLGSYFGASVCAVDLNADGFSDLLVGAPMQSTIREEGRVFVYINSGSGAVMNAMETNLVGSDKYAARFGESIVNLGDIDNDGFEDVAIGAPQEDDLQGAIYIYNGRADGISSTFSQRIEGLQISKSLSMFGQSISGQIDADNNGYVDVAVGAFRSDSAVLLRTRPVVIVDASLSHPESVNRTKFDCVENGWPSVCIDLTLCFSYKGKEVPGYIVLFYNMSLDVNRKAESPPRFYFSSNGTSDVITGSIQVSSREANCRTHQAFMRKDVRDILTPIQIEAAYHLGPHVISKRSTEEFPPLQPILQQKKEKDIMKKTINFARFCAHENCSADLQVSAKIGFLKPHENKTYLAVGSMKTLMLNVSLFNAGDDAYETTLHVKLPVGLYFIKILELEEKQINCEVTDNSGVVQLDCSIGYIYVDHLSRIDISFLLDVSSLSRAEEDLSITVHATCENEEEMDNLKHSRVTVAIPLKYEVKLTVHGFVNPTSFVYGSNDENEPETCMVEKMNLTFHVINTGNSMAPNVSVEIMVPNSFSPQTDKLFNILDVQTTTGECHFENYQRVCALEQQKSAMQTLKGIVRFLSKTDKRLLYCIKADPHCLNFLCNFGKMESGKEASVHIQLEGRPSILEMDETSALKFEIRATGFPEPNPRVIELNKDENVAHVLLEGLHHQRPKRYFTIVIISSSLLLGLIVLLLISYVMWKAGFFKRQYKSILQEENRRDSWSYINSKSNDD

Row | SMILES | double positive events [1] | vesicle binding response [1] | inhibition [2] | superoxide response (% of plate) [3] | aptamer binding inhibition [4] | response [5] | inhibition [6] | response [7] | binding (% of control) [8] | efflux inhibition (fraction of control) [9] | differentiation response [10] | inhibition [11]
1 | CSc1ccc2c(c1)N(CCC1CCCCN1C)c1ccccc1S2 (stereo unspecified) | 66.7% | 166% (inactive) | 27.1% (inactive) | 88.6% (inactive) | -7% (inactive) | 60.7% (active) | 0.21% (inactive) | -0.24% (inactive) | 106% (inactive) | -0.145 (inactive) | 11.5% (inactive) | –
2 | O=C(Nc1c(C(=O)O)[nH]c2ccccc12)NC1CCCCC1 | 60.3% | 190% (inactive) | -17.3% (inactive) | 102% (inactive) | 4% (inactive) | -18.9% (inactive) | 3.04% (inactive) | 5.33% (inactive) | 101% (inactive) | -0.13 (inactive) | -4% (inactive) | -3% (inactive)
3 | C=CCc1ccc(OCC(O)COc2ccc(CC=C)cc2OC)c(OC)c1 | 58.6% | 140% (inactive) | 7.76% (inactive) | 104% (inactive) | -1% (inactive) | 7.14% (inactive) | 3.97% (inactive) | 2.47% (inactive) | 104% (inactive) | 0.4 (inactive) | 50.4% (active) | 4% (inactive)
4 | CC(C)OC(=O)C(C)(C)Oc1ccc(C(=O)c2ccc(Cl)cc2)cc1 | 54.1% | 223% (inactive) | 12.8% (inactive) | 106% (inactive) | -1% (inactive) | – | -5.48% (inactive) | 0.98% (inactive) | 103% (inactive) | -0.09 (inactive) | -13.1% (inactive) | 7% (inactive)
5 | CCc1cc(=O)oc2cc(OCC=C(C)C)ccc12 | 66.7% | 297% (inactive) | 26.9% (inactive) | 89.5% (inactive) | 6% (inactive) | 1.45% (inactive) | -1.05% (inactive) | -0.58% (inactive) | 103% (inactive) | -0.03 (inactive) | -18.4% (inactive) | 3% (inactive)
6 | C=CCn1c(SCC(=O)NC2CCCCC2)nc2ccccc2c1=O | 57.6% | 172% (inactive) | 4.27% (inactive) | 114% (inactive) | 3% (inactive) | -5.54% (inactive) | 1.93% (inactive) | 11.4% (inactive) | 99.2% (inactive) | 0 (inactive) | -17.7% (inactive) | -4% (inactive)
7 | CCNCCC(CCC(C)C)c1ccc2c(c1)OCO2 (stereo unspecified) | 54.2% | 233% (inactive) | 9.09% (inactive) | 103% (inactive) | -1% (inactive) | – | -9.39% (inactive) | -1.01% (inactive) | 96.9% (inactive) | -0.16 (inactive) | 9.49% (inactive) | -3% (inactive)
8 | CCN(Cc1cnn(C)c1)Cc1nc(C(c2ccccc2)c2ccccc2)no1 | 61.8% | 168% (inactive) | 7.4% (inactive) | 120% (inactive) | -5% (inactive) | -21.6% (inactive) | -13.6% (inactive) | -8.11% (inactive) | 98.8% (inactive) | -0.04 (inactive) | 16.7% (inactive) | 1% (inactive)
9 | CC(=O)NCCCC(=O)NC(CCC(=O)OCc1ccccc1)C(=O)OCc1ccccc1 (stereo unspecified) | 72.6% | 425% (inactive) | 5.03% (inactive) | 86.7% (inactive) | 1% (inactive) | 6.65% (inactive) | -8.67% (inactive) | -0.06% (inactive) | 96.8% (inactive) | 0.4 (inactive) | 34.4% (inactive) | 2% (inactive)
10 | Cn1c(=O)[nH]c(=O)c2c1nc(Br)n2CCCO | 64.5% | 261% (inactive) | 6.29% (inactive) | 90.2% (inactive) | 0% (inactive) | – | 7.12% (inactive) | 0.07% (inactive) | 109% (inactive) | -0.01 (inactive) | -24.4% (inactive) | 8% (inactive)
11 | Cc1ccc(C(=O)NC(=S)NCCCN2CCOCC2)cc1 | 66.2% | 172% (inactive) | 5.49% (inactive) | 96% (inactive) | 4% (inactive) | 1.89% (inactive) | 4.05% (inactive) | 5.81% (inactive) | 103% (inactive) | -0.38 (inactive) | -0.82% (inactive) | 13% (inactive)
12 | N=c1ccn(CC(=O)NC(N)=O)c2ccccc12 | 55.8% | 241% (inactive) | 12.8% (inactive) | 99.5% (inactive) | 4% (inactive) | – | 8.55% (inactive) | 14.2% (inactive) | 95.7% (inactive) | -0.09 (inactive) | -3.43% (inactive) | -15% (inactive)
13 | O=Cc1ccc(N2CCCCC2)cc1 | 54.6% | 201% (inactive) | 10.9% (inactive) | 106% (inactive) | 3% (inactive) | – | -10.3% (inactive) | 1.25% (inactive) | 101% (inactive) | -0.05 (inactive) | -3.43% (inactive) | 4% (inactive)
14 | Oc1ccc(/C=C/c2cc(O)cc(O)c2)cc1 | 52.4% | 225% (inactive) | -6.77% (inactive) | 96.3% (inactive) | 2% (inactive) | – | 7.43% (inactive) | -1.9% (inactive) | 97.2% (inactive) | -0.43 (inactive) | -16.4% (inactive) | 6% (inactive)
15 | CNS(=O)(=O)c1ccc(C)cc1 | 56.5% | 148% (inactive) | 6.29% (inactive) | 99.3% (inactive) | 2% (inactive) | – | -8.71% (inactive) | 17.1% (active) | 93.9% (inactive) | 0.1 (inactive) | -0.2% (inactive) | 8% (inactive)
16 | CC(=Nc1ccccc1)C1=C(O)CCCC1=O | 61.6% | 312% (inactive) | 13.8% (inactive) | 104% (inactive) | 1% (inactive) | – | -9.14% (inactive) | 8.27% (inactive) | 97.7% (inactive) | -0.24 (inactive) | -21.2% (inactive) | 0% (inactive)
17 | COC(=O)c1cc(-c2c(C)oc3cc(OC)ccc3c2=O)c(C)o1 | 59.2% | 199% (inactive) | 2.3% (inactive) | 96.8% (inactive) | 1% (inactive) | 7.03% (inactive) | 2.24% (inactive) | 1.93% (inactive) | 105% (inactive) | -0.1 (inactive) | 18.4% (inactive) | 8% (inactive)
18 | COc1ccc(-c2c(NC(=O)c3ccco3)n(C)c3ccccc3c2=O)cc1 | 58.6% | 125% (inactive) | -1.09% (inactive) | 102% (inactive) | 3% (inactive) | 5.47% (inactive) | -5.24% (inactive) | -3.79% (inactive) | 99.6% (inactive) | -0.37 (inactive) | -7.5% (inactive) | -2% (inactive)
19 | O=C(C1CCCCC1)N1CC(=O)N2CCc3ccccc3C2C1 (stereo unspecified) | 61.4% | 225% (inactive) | -2.82% (inactive) | 109% (inactive) | 1% (inactive) | -15.4% (inactive) | -1.09% (inactive) | -5.39% (inactive) | 101% (inactive) | 0 (inactive) | 29.5% (inactive) | 3% (inactive)
20 | CCc1cn([C@H]2C[C@H](O)[C@@H](CO)O2)c(=O)[nH]c1=O | 71.1% | 232% (inactive) | -0.33% (inactive) | 95.6% (inactive) | -1% (inactive) | 7.43% (inactive) | 3.19% (inactive) | -0.71% (inactive) | 100% (inactive) | -0.42 (inactive) | 1.64% (inactive) | 16% (inactive)
21 | C=CCNC(=S)N1CCc2c([nH]c3ccccc23)C1C (stereo unspecified) | 60.6% | 194% (inactive) | 15.1% (inactive) | 99% (inactive) | -3% (inactive) | -13% (inactive) | -13.8% (inactive) | 2.11% (inactive) | 102% (inactive) | -0.09 (inactive) | -11.9% (inactive) | 15% (inactive)
22 | COc1ccc(CN(CCC(c2ccc(F)cc2)C2CCOC(C)(C)C2)C(=O)c2ccco2)cc1 (stereo unspecified) | 59.4% | 144% (inactive) | -8.62% (inactive) | 104% (inactive) | 5% (inactive) | 22.1% (inactive) | -11.3% (inactive) | 1.03% (inactive) | 101% (inactive) | 0.12 (inactive) | -13.6% (inactive) | 3% (inactive)
23 | O=c1c2ccccc2nc2n1-c1ccccc1CCC2 | 64.2% | 201% (inactive) | 13% (inactive) | 96.9% (inactive) | 1% (inactive) | -9.83% (inactive) | -5.56% (inactive) | 0.74% (inactive) | 99.2% (inactive) | -0.23 (inactive) | 1.22% (inactive) | 0% (inactive)
24 | O=C(O)C1Sc2[nH]c(=O)sc2C2c3ccc(O)cc3OC(=O)C12 (stereo unspecified) | 62.6% | 157% (inactive) | -11.8% (inactive) | 107% (inactive) | 1% (inactive) | -11.1% (inactive) | -0.44% (inactive) | 5.3% (inactive) | 95.7% (inactive) | -0.1 (inactive) | -3.11% (inactive) | -131% (inactive)
25 | Cc1nc(N[C@@H](Cc2c[nH]c3ccccc23)C(=O)O)c2oc3ccccc3c2n1 | 62.1% | 218% (inactive) | -0.24% (inactive) | 104% (inactive) | 0% (inactive) | – | -8.46% (inactive) | -0.92% (inactive) | 102% (inactive) | -0.24 (inactive) | -9.89% (inactive) | 9% (inactive)
26 | COc1c2occc2c(OC)c2c(=O)cc(C)oc12 | 48.6% | 176% (inactive) | 8.15% (inactive) | 108% (inactive) | 1% (inactive) | – | -4.24% (inactive) | 3.33% (inactive) | 102% (inactive) | 0.1 (inactive) | 33.7% (inactive) | 5% (inactive)
